In PubChem BioAssay AID1347385 (Zoeller Lab, School of Medicine, Boston University, 2020) one finds outcome data, which are given here for 109 compounds.

Among all 20,000 compounds or so, about 85 (0.4%) were called active.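 How the source made its calls: active means cell survival signal 2 SD away from solvent-only control wells, confirmed on one or two retests; inactive means the rest.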 What follows is part of a selection rich in actives, with near analogues and random picks from the rest.

The test in a line: compounds reducing fatty acid uptake into lipids – ZR-82 cells, Enamine library, screen 3, primary screen (AID 1347385).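 Further: 3 h compound exposure then viability read about one day after UV.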 To be noted: ZR-82 CHO cells, pyrene fatty acid UV survival, CellTiter Blue, peroxisome-deficient CHO-K1 mutant line, plus DGAT-1, DGAT-2 and ACAT inhibitors; at 10 µM unless noted. Background: Resazurin is reduced to fluorescent resorufin, in cell work by metabolically active cells.
Take `O=C(Nc1ccccc1)NC(NC(=S)Nc1ccc(I)cc1)C(Cl)(Cl)Cl` (centres undefined): the outcome was inactive.

For `O=C(CSc1nc2sc3c(c2c(=O)n1C1CCCC1)CCCC3)N1CCCC1`, the result was inactive.

Turning to `Fc1ccc(NC(=S)NNc2ccnc3cc(Cl)ccc23)cc1Cl`, the outcome was inactive.

Turning to `Nc1c(Cl)cc(NC(=S)Nc2ccc(SC(F)F)cc2)cc1Cl`, the outcome was inactive.

For `COc1ccc(C2=CC(c3ccc(OC)c(OC)c3)n3ncnc3N2)cc1OC` (centres undefined), the result was inactive.

On to `FC(F)Oc1ccc(Cl)c(C2Nc3ccccc3-c3nc4ccccc4n32)c1` (centres undefined), for which the result was inactive.

For the compound `COC(=O)c1cc(C(O)(C(F)(F)F)C(F)(F)F)c(N=CN(C)C)s1`, the result was inactive.

As for `Cc1ccc(C2=Nn3cc(-c4ccccc4)nc3SC2)cc1`, the result was inactive.

For `O=[N+]([O-])c1ccc(-c2c[n+](=O)c3c(n2[O-])CCCCC3)cc1`, the result was inactive.

Regarding `O=C(Nc1ccccc1)Nc1ccc(Cl)c(Cl)c1`, the result was active.

`CCOC(=O)/C(=C\c1ccc(C)s1)c1nc2sc(C)c(C)c2c(=O)[nH]1`: the result was inactive.

As for `O=c1c2c3c(sc2[nH]c(=S)n1C1CCCC1)CCC3`, the outcome was inactive.

Consider `Nc1c(C(=O)CSc2cc(F)ccc2F)c(=O)[nH]c(=O)n1C1CC1`, for which the outcome was inactive.

`O=c1oc2cc(O)c(Cl)cc2c2c1CCCC2`: the result was inactive.

As to `OC(Cc1nc2ccccc2[nH]1)c1nc2ccccc2[nH]1` (centres undefined), the result was inactive.

`Cc1nnc(NC(=O)NCC2(C)CC(NC(=O)Nc3nnc(C)s3)CC(C)(C)C2)s1` (centres undefined): the outcome was inactive.

Consider `CC(Sc1nnc(-c2ccc(C(C)(C)C)cc2)o1)c1nnc(-c2ccc([N+](=O)[O-])cc2)o1` (centres undefined), for which the outcome was inactive.

As to `CC(C)(C)c1cnnn1-c1ccc([N+](=O)[O-])cc1`, the result was inactive.

For the compound `CCCCNC(=S)N(C)/N=C1\C(=O)Nc2ccc([N+](=O)[O-])cc21`, the outcome was “inactive [setting not given]”.

Regarding `COCCn1c(C)cc(C(=O)COC(=O)Cn2c(C)csc2=O)c1C`, the result was inactive.

Take `O=C(C1CCCCC1)N1N=C2/C(=C/c3ccco3)CCCC2C1c1ccco1` (centres undefined): the outcome was inactive.

Turning to `Oc1ccc(-c2onc3ccc(Cl)cc23)cc1`, the outcome was inactive.

As to `O=C1C=CC(=O)N1c1ccc(Br)cc1`, the outcome was inactive.

Consider `CC(C)N(CCNS(=O)(=O)c1ccccc1)C(C)C`, for which the outcome was inactive.

Turning to `COc1cc(/C=N/OCc2ccc([N+](=O)[O-])cc2)ccc1OC(F)F`, the outcome was “inactive [setting not given]”.

As to `Cc1nc2sc3c(c2c2nnnn12)CCCC3`, the result was inactive.

Take `Cc1sc2nc(-c3cccs3)nc(Sc3nnc(C4CC4)o3)c2c1C`: the result was inactive.

Regarding `O=C1CSC2=NCN(c3ccccc3)CN12`, the outcome was inactive.

As for `COC(=O)CNC(=O)c1ccc([N+](=O)[O-])o1`, the result was inactive.

Take `O=C1NC(c2ccc3ncccc3c2)C(C(=O)c2cccnc2)C(O)(C(F)(F)F)N1` (centres undefined): the outcome was inactive.

As for `C=CCN(CC=C)CC(=O)Nc1sc2c(c1C(N)=O)CCCC2`, the outcome was inactive.

For the compound `O=S(=O)(Oc1cccc2cccnc12)c1ccc2ccccc2c1`, the result was inactive.

Take `Nc1nc(SCC(=O)NCCN2CCOCC2)nc2sc3c(c12)CCC3`: the outcome was inactive.

`CCCc1ccc(C2=C(C)SC3=NS(=O)(=O)CCN32)cc1`: the result was inactive.

As to `CC(C)CN(C(=O)CSc1nncn1C)C1CCS(=O)(=O)C1` (centres undefined), the result was inactive.

Take `Clc1ccc2c(NN=C3c4ccccc4-c4ccccc43)ccnc2c1`: the outcome was active.

`O=C(CSc1ncnc2sc3c(c12)CCC3)N1CCCCC1`: the result was inactive.

In the case of `O=[N+]([O-])c1c(Sc2nnnn2-c2ccccc2)nc2sccn12`, the result was inactive.

For the compound `Ic1ccc2c(c1)Cc1ccccc1-2`, the result was inactive.

On to `C=CCN=c1scc(-c2ccc(OC)cc2)n1/N=C/c1ccc(OC(F)F)cc1`, for which the outcome is “inactive [setting not given]”.

Take `O=[N+]([O-])c1ccc(-n2nnc3ccccc32)c(Cl)c1`: the result was inactive.

`NC(=S)c1cccc(Br)c1`: the result was inactive.

With `CCCN(CC1CC1)Cn1c(=S)sc2ccccc21`, the outcome was inactive.

As for `C=CCNC(=S)NN=C1c2ccccc2-c2ccccc21`, the result was inactive.

Turning to `Clc1ccc2nc(N/N=C/c3cccc4nccnc34)nc(-c3ccccc3)c2c1`, the outcome is “inactive [setting not given]”.

With `CCOC(=O)/C=C1\SCC(=O)N1CCSc1nnc(C)s1`, the result was inactive.

Consider `CCOC(=O)c1sc2nc(C(C)Sc3ncnc4sc5c(c34)CCC5)[nH]c(=O)c2c1C` (centres undefined), for which the result was inactive.

Regarding `Cc1cc(C(=O)Cn2cnc3c2c(=O)n(C)c(=O)n3C)c(C)n1CCC1=CCCCC1`, the outcome was inactive.

Regarding `O=S1(=O)CCC(N(Cc2ccco2)S(=O)(=O)c2ccc(S(=O)(=O)N3CCCC3)cc2)C1` (centres undefined), the result was inactive.

For the compound `FC(F)(F)C(=NC1(C(Cl)(Cl)Cl)Oc2ccccc2O1)Nc1ccccn1`, the result was inactive.

For the compound `CCN(CC)[P+](N)(c1nc2ccccc2n1C)N(CC)CC`, the outcome was inactive.

As for `CCOC(=O)c1c(C)[nH]c(C(=O)Cn2ncc(Cl)c(Cl)c2=O)c1C`, the outcome was inactive.

Consider `O=[N+]([O-])/C(CN1CCOCC1)=C1/CCCN1`, for which the outcome was inactive.

For `NC1=NC(c2c(Cl)cccc2Cl)n2c(nc3ccccc32)N1` (centres undefined), the outcome was inactive.

In the case of `CC(C)NC(=S)NN=C1CCCCCCCCCCC1`, the result was inactive.

With `Fc1ccc(NC(=S)Nc2ccc(SC(F)F)cc2)cc1Cl`, the result was active.

`C#CC(CC)(CC)NC(=O)CCc1nc2sc3c(c2c(=O)[nH]1)CCCC3`: the outcome was inactive.

For the compound `CCCCn1c(N)c(N(Cc2ccco2)C(=O)Cn2cnnn2)c(=O)[nH]c1=O`, the result was inactive.

As to `Cc1sc2ncnc(SCC(=O)c3c(N)n(CC(C)C)c(=O)n(C)c3=O)c2c1C`, the result was inactive.

For the compound `CN(C(=O)COC(=O)CN1C(=O)NC2(CCCC2)C1=O)C1CCCCC1`, the result was inactive.

Regarding `O=c1/c(=C/c2ccccc2I)sc2nc3ccccc3n12`, the result was inactive.

With `C(=N\n1c(-c2ccc(-c3ccccc3)cc2)csc1=NCCc1ccccc1)/c1ccccn1`, the outcome was “inactive [setting not given]”.

For the compound `Fc1ccc(-c2nnc(-c3nnc(-c4ccc(F)cc4)c(-c4ccccc4)n3)nc2-c2ccccc2)cc1`, the outcome was inactive.

Turning to `Cc1noc(C)c1COc1ncnc2sc3c(c12)CCCC3`, the outcome was inactive.

With `O=C(OCc1cc([N+](=O)[O-])cc2c1OCOC2)C1CCC1`, the result was inactive.

In the case of `CC(C)CC(C(=O)NNC(=O)c1ccco1)N1C(=O)C2CC=CCC2C1=O` (centres undefined), the result was inactive.

`c1nc(N2CCN(c3ncnc4sc5c(c34)CCCC5)CC2)c2c3c(sc2n1)CCCC3`: the outcome was inactive.

Turning to `C(=Nc1ccc2c(c1)OCO2)c1ccc2ncccc2c1`, the result was inactive.

On to `Cc1cc(NC(=O)COC(=O)C2=NNC(=O)CC2)no1`, for which the result was inactive.

Turning to `CCOC(=O)C1=C(C)NC2=C(C(=O)CC(C)(C)C2)C1C` (centres undefined), the result was inactive.

Regarding `S=C(Nc1ccc(Cl)c(Cl)c1)NC12CC3CC(CC(C3)C1)C2`, the outcome was inactive.

For the compound `O=C1OC(c2ccccc2)=N/C1=C\c1ccc(C(F)(F)F)cc1`, the outcome was inactive.

On to `CC(C)=CCC/C(C)=C/C=N/Nc1ccc([N+](=O)[O-])cc1`, for which the outcome is “inactive [setting not given]”.

In the case of `COc1ccc(C2=NN3C(C2)c2ccccc2OC32CCCC2)c(OC)c1` (centres undefined), the outcome was inactive.

As to `Cc1cc(C(=O)C(C)n2cnc3c2c(=O)n(C)c(=O)n3C)c(C)n1Cc1ccco1` (centres undefined), the outcome was inactive.

Regarding `C(=N\Nc1nncc2ccccc12)/c1ccc(N2CCOCC2)s1`, the outcome was “inactive [setting not given]”.

For the compound `CC(C)CNC(=O)NC(=O)C1CCCCC1`, the outcome was inactive.

Take `FC(F)(F)c1ccc(Oc2ccc(Cl)c3cccnc23)nc1`: the outcome was inactive.

On to `CC(C)CC(NC(=O)NC1CCCCC1)C(=O)O` (centres undefined), for which the outcome was inactive.

For `CC1CCN(C2=NS(=O)(=O)c3ccccc32)CC1`, the result was inactive.

Take `O=C1Nc2ccc([N+](=O)[O-])cc2/C1=N/n1cnnc1`: the outcome was “inactive [setting not given]”.

For the compound `CC(C)CN(C1CCS(=O)(=O)C1)S(=O)(=O)c1ccc(Cl)cc1` (centres undefined), the result was inactive.

Regarding `O=c1oc2ccccc2c(O)c1C=Nc1ccccc1Br`, the result was inactive.

Turning to `COc1ccc(OC)c(C2CC(c3ccco3)=NN2S(C)(=O)=O)c1` (centres undefined), the outcome was inactive.

Turning to `O=c1/c(=C/c2ccc(F)cc2)sc2n1CCN=2`, the outcome was inactive.

For `Clc1ccc2nc(CSc3ccc4ccccc4c3)cn2c1`, the result was inactive.

Regarding `Cc1cc(C=C2Sc3ccccc3N2C)cc(C)[n+]1CCCn1ccnc1`, the result was inactive.

For the compound `O=S(=O)(c1cc(Br)ccc1Br)N1CCCc2ccccc21`, the result was inactive.

For `Cc1nc(SCC(=O)N2CCNC2=O)n(CC(C)C)c1C`, the outcome was inactive.

Regarding `O=S(=O)(c1ccc(F)c(F)c1)N1CCN(c2ccc(O)cc2)CC1`, the outcome was inactive.

For `c1ccc(C2=NNC(c3ccccc3)C2)cc1` (centres undefined), the outcome was inactive.

In the case of `Clc1cc(CSc2nnnn2C2CC2)cc2c1OCCO2`, the outcome was inactive.

Consider `Clc1ccc(C=Nc2ccc3c(c2)OCO3)c(Cl)c1`, for which the result was inactive.

In the case of `S=C1NC(c2ccccc2)=NCN1N(c1ccccc1)c1ccccc1`, the result was inactive.

For the compound `Nc1ccc([N+](=O)[O-])c(OC(F)F)c1`, the outcome was inactive.

With `O=C(CSc1nc2ccccc2nc1SCC(=O)c1cc2ccccc2o1)c1cc2ccccc2o1`, the outcome was inactive.

Turning to `CCOc1cc(C)c(S(=O)(=O)N2CCCC2)cc1C(C)C`, the result was inactive.

For the compound `O=C(Nn1c(-c2cccs2)nc2sc3c(c2c1=O)CCCC3)c1cccs1`, the outcome was inactive.

On to `O=[N+]([O-])c1ccc(NN=C2C3CC4CC(C3)CC2C4)c(S(=O)(=O)Nc2ccc(Cl)cc2)c1`, for which the outcome was inactive.

Take `Cc1cc2ncn(Cc3ccc(C(C)C)cc3)c2cc1C`: the result was inactive.

As for `CC1(C)CCCC(C)(C)N1Sc1ccccc1`, the outcome was inactive.

With `C(=N\n1c(-c2ccco2)csc1=NC1CCCCC1)/c1ccccn1`, the outcome was “inactive [setting not given]”.

On to `NC=C(S(=O)(=O)c1ccc(Cl)cc1)S(=O)(=O)c1ccc(Cl)cc1`, for which the result was inactive.

For the compound `O=S(=O)(c1ccc(F)cc1F)N1c2cccc3cccc(c23)S1(=O)=O`, the outcome was inactive.

Regarding `O=C(NC1CCCCCCC1)c1ccc(=O)[nH]c1`, the outcome was inactive.

Take `COC(=O)c1noc(C(=O)OC)c1O`: the result was inactive.

In the case of `CCOC(=O)c1c(N)sc2c1CCCS2`, the outcome was inactive.

Take `S=C(NCCc1ccccc1)N/N=C1\CC2CC=CC12` (centres undefined): the outcome is “inactive [setting not given]”.

As for `CN(C)C(=O)CN(C)C(=O)CN1C(=O)NC2(CCCCCC2)C1=O`, the outcome was inactive.
